Experimental data published in PubChem BioAssay (EPA / NIEHS).
Inconclusive results are not listed. Calls of active or inactive are those of the source. How the source made its calls, unless noted: active means hit-call score of the fitted dose curve at least 0.9, where 1 is the maximum; inconclusive means response in the unintended direction; inactive means score below 0.9.

Tests used:
[1] = ATG_TAL_CIS: Attagene CIS-FACTORIAL HepG2 Assay for human TAL Basal Promoter (AID 2282966; active means hit-call score of the fitted dose curve at least 0.9, where 1 is the maximum; inactive means score below 0.9;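 further: background control endpoint measuring basal TAL promoter reporter mRNA not a specific factor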); settings: HepG2 Attagene cis-factorial TAL promoter reporter; actives raise or lower the signal
Summary of the method: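 After 24 hours of chemical exposure, transfected HepG2 cells yielded RNA that was converted to 6-FAM-labelled, HpaI-digested reporter fragments for capillary electrophoresis. Values derive from bidirectional fitting against DMSO controls.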

[2] = ATG_TGFb_CIS: Attagene CIS-FACTORIAL HepG2 Assay for human Transforming Growth Factor (TGF) (AID 2282967; active means hit-call score of the fitted dose curve at least 0.9, where 1 is the maximum; inactive means score below 0.9); settings: HepG2 Attagene CIS TGFb reporter, mRNA transcription; actives raise or lower the signal
Summary of the method: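 Endogenous TGFB1-linked transcription factor activity read as reporter mRNA via RT-PCR and capillary electrophoresis, 24 h after dosing transiently transfected HepG2 cells. Gain or loss of signal fitted relative to DMSO.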

[3] = ATG_VDRE_CIS: Attagene CIS-FACTORIAL HepG2 Assay for human Vitamin D Receptor Element (VDRE) (AID 2282968; active means hit-call score of the fitted dose curve at least 0.9, where 1 is the maximum; inactive means score below 0.9); settings: HepG2 VDRE cis-reporter transcription, actives raise or lower the signal
Summary of the method: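 Compounds were applied for 24 h to HepG2 cells transfected with promoter-regulated reporter units. Total RNA was reverse-transcribed, and reporter amplicons were fluorescently labelled and sized by capillary electrophoresis.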

[4] = molecular target: X-box-binding protein 1 (Homo sapiens) (UniProt P17861); assay: ATG_Xbp1_CIS: Attagene CIS-FACTORIAL HepG2 Assay for human X-box Binding Protein 1 (XBP1) (AID 2282972; active means hit-call score of the fitted dose curve at least 0.9, where 1 is the maximum; inactive means score below 0.9); settings: HepG2 XBP1 cis-element reporter, Attagene multiplex; actives raise or lower the signal
Sequence of X-box-binding protein 1 (Homo sapiens) (P17861 whole entry, looked up): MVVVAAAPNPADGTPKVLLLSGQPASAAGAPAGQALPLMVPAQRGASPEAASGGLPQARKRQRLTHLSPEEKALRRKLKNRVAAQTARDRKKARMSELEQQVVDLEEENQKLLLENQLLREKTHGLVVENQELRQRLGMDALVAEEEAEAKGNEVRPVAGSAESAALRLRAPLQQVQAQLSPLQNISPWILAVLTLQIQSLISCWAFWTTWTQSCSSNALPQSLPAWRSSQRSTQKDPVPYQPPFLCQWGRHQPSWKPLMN
Summary of the method: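 Changes in reporter transcript abundance, read by RT-PCR and capillary electrophoresis, reflect endogenous transcription factor activity. Transfected HepG2 cells received compound for 24 hours; DMSO defined baseline for bidirectional analysis.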

[5] = ATG_GAL4_TRANS: Attagene TRANS-FACTORIAL HepG2 Assay for GAL4 (Internal Marker) (AID 2282976); settings: HepG2 Attagene TRANS GAL4 internal marker reporter
Summary of the method: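 First, HepG2 cells were transfected with reporter units under GAL4-UAS control. Next, they were treated with chemical for 24 h. Finally, RNA was reverse-transcribed, PCR-amplified, FAM-labelled and resolved by capillary electrophoresis, with induction scored against DMSO.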

[6] = ATG_M_06_TRANS: Attagene TRANS-FACTORIAL HepG2 Assay for M06 Transcription Factor (Internal Marker) (AID 2282983); settings: HepG2 Attagene TRANS M06 internal marker reporter
Summary of the method: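 Background control endpoint: reporter mRNA from transiently transfected HepG2 after 24 h dosing, detected by RT-PCR with capillary electrophoresis fluorescence. Analysed for gain versus DMSO.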

[7] = ATG_M_32_TRANS: Attagene TRANS-FACTORIAL HepG2 Assay for M32 Transcription Factor (Internal Marker) (AID 2282984); settings: HepG2 Attagene TRANS M32 internal marker reporter
Summary of the method: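 Internal-marker readout from a multiplexed transcription reporter panel. HepG2 cells were transfected with GAL4-UAS reporter units, treated 24 hours, and reporter transcript levels determined by fluorescence after RT-PCR and capillary separation.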

[8] = molecular target: Transcriptional activator Myb (Homo sapiens) (UniProt P10242); assay: ATG_Myb_CIS: Attagene CIS-FACTORIAL HepG2 Assay for human Myeloblastosis (Myb) Proto-Oncogene Transcription Factor (AID 2282986; active means hit-call score of the fitted dose curve at least 0.9, where 1 is the maximum; inactive means score below 0.9); settings: HepG2 Attagene CIS-FACTORIAL Myb reporter transcription; actives raise or lower the signal
Sequence of Transcriptional activator Myb (Homo sapiens) (P10242 whole entry, looked up): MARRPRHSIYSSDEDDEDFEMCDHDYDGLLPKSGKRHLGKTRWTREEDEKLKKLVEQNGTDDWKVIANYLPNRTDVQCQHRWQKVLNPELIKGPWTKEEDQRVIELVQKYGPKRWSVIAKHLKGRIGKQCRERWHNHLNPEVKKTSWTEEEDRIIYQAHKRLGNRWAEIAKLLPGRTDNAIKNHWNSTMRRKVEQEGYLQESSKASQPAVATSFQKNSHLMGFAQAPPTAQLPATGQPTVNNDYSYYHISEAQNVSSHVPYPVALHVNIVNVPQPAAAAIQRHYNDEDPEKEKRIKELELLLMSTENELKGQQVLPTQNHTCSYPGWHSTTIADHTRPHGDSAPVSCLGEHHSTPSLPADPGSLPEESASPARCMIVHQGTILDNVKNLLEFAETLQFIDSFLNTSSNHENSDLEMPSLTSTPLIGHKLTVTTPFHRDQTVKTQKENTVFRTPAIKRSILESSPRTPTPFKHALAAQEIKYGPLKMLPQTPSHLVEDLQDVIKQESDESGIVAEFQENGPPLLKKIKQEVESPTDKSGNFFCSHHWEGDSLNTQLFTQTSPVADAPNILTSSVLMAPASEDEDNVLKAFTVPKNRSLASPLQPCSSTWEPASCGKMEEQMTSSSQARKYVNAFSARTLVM
Summary of the method: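 Reporter transcript levels, quantified by fluorescent RT-PCR and capillary electrophoresis, serve as the read-out. Transfected HepG2 cells carrying cis-promoter reporter units are dosed for 24 hours, and curves are fitted bidirectionally against DMSO controls.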

[9] = molecular target: Nuclear respiratory factor 1 (Homo sapiens) (UniProt Q16656); assay: ATG_NRF1_CIS: Attagene CIS-FACTORIAL HepG2 Assay for human Nuclear Respiratory Factor 1 (NRF1) Orphan Gene (AID 2282987; active means hit-call score of the fitted dose curve at least 0.9, where 1 is the maximum; inactive means score below 0.9); settings: HepG2 NRF1 cis-element reporter, Attagene multiplex; actives raise or lower the signal
Sequence of Nuclear respiratory factor 1 (Homo sapiens) (Q16656 whole entry, looked up): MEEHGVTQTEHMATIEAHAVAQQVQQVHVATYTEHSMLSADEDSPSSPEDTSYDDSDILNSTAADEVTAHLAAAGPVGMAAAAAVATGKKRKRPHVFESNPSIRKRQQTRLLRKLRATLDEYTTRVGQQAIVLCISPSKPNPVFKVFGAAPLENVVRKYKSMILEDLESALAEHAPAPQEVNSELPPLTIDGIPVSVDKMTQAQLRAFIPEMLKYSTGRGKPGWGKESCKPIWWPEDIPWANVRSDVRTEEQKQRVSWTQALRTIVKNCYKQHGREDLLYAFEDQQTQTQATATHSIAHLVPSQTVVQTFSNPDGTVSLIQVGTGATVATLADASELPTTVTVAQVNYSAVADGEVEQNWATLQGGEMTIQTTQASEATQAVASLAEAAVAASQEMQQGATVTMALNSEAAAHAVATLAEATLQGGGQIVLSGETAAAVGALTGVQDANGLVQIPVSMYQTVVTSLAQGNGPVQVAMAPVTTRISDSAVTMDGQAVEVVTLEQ
Summary of the method: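 Multiplexed cis-reporter assay, HepG2 cells, 24 h treatment. Total RNA → oligo(dT) RT → PCR with reporter-specific primers → 6-FAM primer extension → HpaI cut → CE. Bidirectional fit vs DMSO.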

[10] = ATG_M_19_TRANS: Attagene TRANS-FACTORIAL HepG2 Assay for M19 Transcription Factor (Internal Marker) (AID 2282974); settings: HepG2 Attagene TRANS-FACTORIAL M19 internal marker reporter
Summary of the method: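 Fluorescence of 6-FAM-labelled reporter cDNA fragments, separated by capillary electrophoresis, served as the readout. These derived from HepG2 cells carrying transfected GAL4-UAS reporter units after 24 h dosing, with DMSO as negative control.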

[11] = molecular target: Oxysterols receptor LXR-alpha (Homo sapiens) (UniProt Q13133); assay: ATG_LXRa_TRANS: Attagene TRANS-FACTORIAL HepG2 Assay for human Liver X Receptor alpha (LXRa) (AID 2282980); settings: HepG2 Attagene TRANS reporter, LXRa transactivation
Sequence of Oxysterols receptor LXR-alpha (Homo sapiens) (Q13133 whole entry, looked up, the tested form may be a part): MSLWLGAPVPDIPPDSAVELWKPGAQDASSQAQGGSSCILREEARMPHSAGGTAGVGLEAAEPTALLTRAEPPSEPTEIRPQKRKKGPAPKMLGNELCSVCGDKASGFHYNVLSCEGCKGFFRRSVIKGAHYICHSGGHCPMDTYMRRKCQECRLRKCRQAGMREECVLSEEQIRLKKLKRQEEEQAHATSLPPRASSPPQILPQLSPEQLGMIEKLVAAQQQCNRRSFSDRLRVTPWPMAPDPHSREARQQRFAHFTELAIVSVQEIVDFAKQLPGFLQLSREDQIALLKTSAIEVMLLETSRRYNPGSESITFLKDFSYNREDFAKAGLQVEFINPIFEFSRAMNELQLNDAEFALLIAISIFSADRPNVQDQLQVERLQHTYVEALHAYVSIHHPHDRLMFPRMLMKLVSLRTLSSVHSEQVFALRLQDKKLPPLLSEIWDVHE
Summary of the method: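 Transfect HepG2 with GAL4-UAS multiplex reporter constructs (TRANS format, chimeric receptor-GAL4); treat 24 h; extract RNA, reverse-transcribe, PCR-amplify, FAM-label, HpaI-digest; resolve fragments by capillary electrophoresis. Upward response vs DMSO.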

[12] = molecular target: Hepatocyte nuclear factor 4-alpha (Homo sapiens) (UniProt P41235); assay: ATG_HNF4a_TRANS: Attagene TRANS-FACTORIAL HepG2 Assay for human Hepatocyte Nuclear Factor 4 alpha (HNF4a) (AID 2282982); settings: HepG2 HNF4a transactivation reporter, mRNA readout
Sequence of Hepatocyte nuclear factor 4-alpha (Homo sapiens) (P41235 whole entry, looked up, the tested form may be a part): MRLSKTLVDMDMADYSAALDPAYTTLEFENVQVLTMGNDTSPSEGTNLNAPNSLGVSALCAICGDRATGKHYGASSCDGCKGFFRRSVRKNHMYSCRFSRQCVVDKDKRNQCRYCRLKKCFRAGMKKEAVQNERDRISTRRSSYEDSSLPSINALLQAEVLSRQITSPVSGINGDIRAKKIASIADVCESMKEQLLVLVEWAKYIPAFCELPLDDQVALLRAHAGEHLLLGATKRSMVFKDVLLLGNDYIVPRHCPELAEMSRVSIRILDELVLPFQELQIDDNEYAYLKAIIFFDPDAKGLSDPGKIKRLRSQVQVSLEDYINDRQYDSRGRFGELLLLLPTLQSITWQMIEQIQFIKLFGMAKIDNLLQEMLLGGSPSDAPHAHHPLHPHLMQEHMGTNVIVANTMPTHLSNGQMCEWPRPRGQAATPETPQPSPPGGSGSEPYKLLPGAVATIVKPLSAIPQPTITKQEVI
Summary of the method: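 Endpoint reflects transcriptional activation of a GAL4-UAS reporter by an HNF4a-GAL4 chimera in transfected HepG2 cells, 24 h post-dosing. Fluorescence from RT-PCR products separated by capillary electrophoresis; DMSO baseline.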

[13] = molecular target: Nuclear receptor subfamily 4 group A member 2 (Homo sapiens) (UniProt P43354); assay: ATG_NURR1_TRANS: Attagene TRANS-FACTORIAL HepG2 Assay for human Nuclear Receptor Related Protein 1 (NURR1) (AID 2282985); settings: HepG2 Attagene TRANS reporter, mRNA readout
Sequence of Nuclear receptor subfamily 4 group A member 2 (Homo sapiens) (P43354 whole entry, looked up): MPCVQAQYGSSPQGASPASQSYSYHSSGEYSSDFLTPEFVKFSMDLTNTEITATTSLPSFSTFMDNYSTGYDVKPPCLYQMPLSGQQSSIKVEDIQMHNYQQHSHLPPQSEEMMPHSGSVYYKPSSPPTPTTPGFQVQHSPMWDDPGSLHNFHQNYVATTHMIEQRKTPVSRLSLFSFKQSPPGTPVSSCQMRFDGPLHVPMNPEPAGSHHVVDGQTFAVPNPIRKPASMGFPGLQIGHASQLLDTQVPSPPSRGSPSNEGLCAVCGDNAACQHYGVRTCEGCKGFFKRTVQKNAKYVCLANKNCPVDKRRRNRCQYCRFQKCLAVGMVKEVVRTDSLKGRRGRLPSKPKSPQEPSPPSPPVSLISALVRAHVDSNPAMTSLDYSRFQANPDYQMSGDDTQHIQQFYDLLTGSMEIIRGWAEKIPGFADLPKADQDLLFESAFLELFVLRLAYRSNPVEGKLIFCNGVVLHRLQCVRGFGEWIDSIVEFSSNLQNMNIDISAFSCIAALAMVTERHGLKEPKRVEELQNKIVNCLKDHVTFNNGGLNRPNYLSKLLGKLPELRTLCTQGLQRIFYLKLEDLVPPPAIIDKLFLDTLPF
Summary of the method: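 Endpoint: reporter mRNA increase relative to DMSO. HepG2 cells transfected with reporter units, treated 24 h; RNA processed by RT-PCR, labelling, HpaI digestion and capillary electrophoresis.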

[14] = molecular target: Nuclear receptor subfamily 1 group I member 3 (Homo sapiens) (UniProt Q14994); assay: ATG_CAR_TRANS: Attagene TRANS-FACTORIAL HepG2 Assay for human Constitutive Androstane Receptor (CAR) (AID 2282969); settings: HepG2 Attagene TRANS-FACTORIAL CAR reporter;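 further: activators raise reporter mRNA above DMSO so AC50 marks induction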
Sequence of Nuclear receptor subfamily 1 group I member 3 (Homo sapiens) (Q14994 whole entry, looked up, the tested form may be a part): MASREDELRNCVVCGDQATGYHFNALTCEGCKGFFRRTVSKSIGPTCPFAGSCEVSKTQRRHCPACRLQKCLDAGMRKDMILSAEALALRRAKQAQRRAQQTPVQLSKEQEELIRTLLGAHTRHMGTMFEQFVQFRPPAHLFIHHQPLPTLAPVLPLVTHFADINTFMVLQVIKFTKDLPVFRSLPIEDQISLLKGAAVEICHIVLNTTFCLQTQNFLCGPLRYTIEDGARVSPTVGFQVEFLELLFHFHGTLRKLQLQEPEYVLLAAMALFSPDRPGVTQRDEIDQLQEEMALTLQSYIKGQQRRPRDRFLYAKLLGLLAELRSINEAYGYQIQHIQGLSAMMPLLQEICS
Summary of the method: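 Transiently transfected HepG2, multiplex TRANS reporters (CAR-Gal4 chimera driving GAL4-UAS reporter). 24 h dosing. Readout: reporter transcript by RT-PCR + capillary electrophoresis, fluorescence intensity; positive direction vs DMSO.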

[15] = molecular target: Estrogen receptor (Homo sapiens) (UniProt P03372); assay: ATG_ERa_TRANS: Attagene TRANS-FACTORIAL HepG2 Assay for human Estrogen Receptor alpha (ERa) (AID 2282970); settings: HepG2 Attagene TRANS ERa GAL4 reporter, mRNA
Sequence of Estrogen receptor (Homo sapiens) (P03372 whole entry, looked up, the tested form may be a part): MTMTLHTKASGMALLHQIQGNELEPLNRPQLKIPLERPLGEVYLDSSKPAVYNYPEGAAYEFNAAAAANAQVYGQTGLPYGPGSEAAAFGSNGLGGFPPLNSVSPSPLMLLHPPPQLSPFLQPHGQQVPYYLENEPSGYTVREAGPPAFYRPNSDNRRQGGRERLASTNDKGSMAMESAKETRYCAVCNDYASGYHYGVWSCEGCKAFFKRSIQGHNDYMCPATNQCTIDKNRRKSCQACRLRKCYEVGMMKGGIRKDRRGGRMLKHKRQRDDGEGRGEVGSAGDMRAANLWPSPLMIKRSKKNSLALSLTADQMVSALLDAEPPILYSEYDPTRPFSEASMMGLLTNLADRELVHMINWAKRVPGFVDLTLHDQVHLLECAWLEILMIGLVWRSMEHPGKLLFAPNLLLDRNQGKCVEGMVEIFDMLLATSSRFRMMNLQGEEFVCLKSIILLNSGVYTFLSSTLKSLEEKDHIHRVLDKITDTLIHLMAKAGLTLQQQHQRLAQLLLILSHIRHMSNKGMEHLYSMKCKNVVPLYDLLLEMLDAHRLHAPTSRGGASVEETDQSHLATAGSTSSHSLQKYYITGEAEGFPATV
Summary of the method: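 Liver-derived HepG2 cells expressing chimeric nuclear receptor-Gal4 proteins from transient transfection were exposed for 24 hours. Gain of reporter mRNA signal versus DMSO, read by capillary electrophoresis of FAM-labelled PCR products, was recorded.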

[16] = molecular target: Bile acid receptor (Homo sapiens) (UniProt Q96RI1); assay: ATG_FXR_TRANS: Attagene TRANS-FACTORIAL HepG2 Assay for Farnesoid X Receptor (FXR) (AID 2282979); settings: HepG2 Attagene TRANS FXR-GAL4 reporter transcription;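 further: hits raise reporter mRNA above DMSO so AC50 marks FXR activation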
Summary of the method: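 Transient transfection of HepG2 with multiplexed GAL4-UAS reporter units; exogenous FXR-GAL4 chimera. Dose 24 h → TriZol RNA → oligo(dT) RT → PCR, 6-FAM primer extension, HpaI cut → CE. Gain vs DMSO.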

[17] = molecular target: Oxysterols receptor LXR-beta (Homo sapiens) (UniProt P55055); assay: ATG_LXRb_TRANS: Attagene TRANS-FACTORIAL HepG2 Assay for human Liver X Receptor beta (LXRb) (AID 2282981); settings: HepG2 Attagene TRANS GAL4-LXRb reporter, mRNA
Sequence of Oxysterols receptor LXR-beta (Homo sapiens) (P55055 whole entry, looked up, the tested form may be a part): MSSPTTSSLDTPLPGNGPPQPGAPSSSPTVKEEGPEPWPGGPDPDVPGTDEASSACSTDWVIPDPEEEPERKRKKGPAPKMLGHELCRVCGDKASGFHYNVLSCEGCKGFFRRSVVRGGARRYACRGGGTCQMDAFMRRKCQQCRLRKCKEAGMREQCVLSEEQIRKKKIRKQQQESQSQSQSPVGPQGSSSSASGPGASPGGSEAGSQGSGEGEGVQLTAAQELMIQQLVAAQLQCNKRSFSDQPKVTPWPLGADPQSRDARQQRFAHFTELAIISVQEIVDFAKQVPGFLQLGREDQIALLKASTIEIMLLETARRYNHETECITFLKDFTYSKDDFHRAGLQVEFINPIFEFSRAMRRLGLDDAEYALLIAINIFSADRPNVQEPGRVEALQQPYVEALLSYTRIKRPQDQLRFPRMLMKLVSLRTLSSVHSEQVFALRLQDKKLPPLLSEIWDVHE
Summary of the method: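 Multiplexed reporter assay, HepG2, 24 h dosing. Fluorescence of labelled RT-PCR products after capillary electrophoresis gives transcript level; positive fitting direction relative to DMSO.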

[18] = molecular target: Steroid hormone receptor ERR1 (Homo sapiens) (UniProt P11474); assay: ATG_ERRa_TRANS: Attagene TRANS-FACTORIAL HepG2 Assay for human Estrogen-Related Receptor alpha (ERRa) (AID 2282971); settings: HepG2 Attagene TRANS reporter, ERRa transactivation
Summary of the method: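 Reporter transcript induction was quantified by RT-PCR and capillary electrophoresis of FAM-labelled, HpaI-cut products after 24 h treatment of HepG2 cells carrying transiently transfected GAL4-UAS reporter units and an exogenous ERRa-Gal4 fusion; activity scored as increase over DMSO.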

[19] = molecular target: Estrogen-related receptor gamma (Homo sapiens) (UniProt P62508); assay: ATG_ERRg_TRANS: Attagene TRANS-FACTORIAL HepG2 Assay for human Estrogen-Related Receptor gamma (ERRg) (AID 2282977); settings: HepG2 Attagene TRANS reporter, ERRg transactivation;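 further: hits increase reporter signal over DMSO so potencies reflect activators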
Sequence of Estrogen-related receptor gamma (Homo sapiens) (P62508 whole entry, looked up, the tested form may be a part): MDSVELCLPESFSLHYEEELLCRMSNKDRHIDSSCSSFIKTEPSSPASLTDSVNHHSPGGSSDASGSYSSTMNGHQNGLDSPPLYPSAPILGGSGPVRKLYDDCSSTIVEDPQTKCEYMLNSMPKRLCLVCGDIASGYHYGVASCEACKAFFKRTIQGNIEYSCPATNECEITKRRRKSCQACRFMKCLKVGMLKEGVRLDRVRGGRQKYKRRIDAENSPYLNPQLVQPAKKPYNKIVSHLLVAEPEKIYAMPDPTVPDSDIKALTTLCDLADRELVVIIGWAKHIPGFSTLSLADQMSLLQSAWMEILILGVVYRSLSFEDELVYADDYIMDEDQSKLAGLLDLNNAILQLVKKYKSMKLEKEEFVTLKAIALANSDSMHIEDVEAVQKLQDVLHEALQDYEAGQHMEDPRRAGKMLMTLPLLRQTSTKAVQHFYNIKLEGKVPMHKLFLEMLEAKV
Summary of the method: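 Exogenous NR-Gal4 chimera activity measured as reporter transcript induction after 24 h in transiently transfected HepG2 cells. RNA reverse-transcribed, PCR-amplified, 6-FAM-labelled and resolved by capillary electrophoresis; increase over DMSO baseline.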

[20] = molecular target: Glucocorticoid receptor (Homo sapiens) (UniProt P04150); assay: ATG_GR_TRANS: Attagene TRANS-FACTORIAL HepG2 Assay for human Glucocorticoid Receptor (GR) (AID 2282978); settings: HepG2 Attagene TRANS GR reporter, mRNA transcription;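 further: activators score as hits since higher reporter transcript over DMSO is fitted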
Summary of the method: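 Fluorescent capillary-electrophoresis quantitation of reporter mRNA is the readout, taken 24 h after dosing human HepG2 cells carrying transiently transfected GAL4-UAS reporter units activated by chimeric NR-GAL4 fusions; activity scored as induction over DMSO.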

Measured: outcome

S=C(S)NCCNC(=S)S
inactive: [1] | [2] | [3] | [4] | [5] | [6] | [7] | [8] | [9]

Nc1nc2ccc([N+](=O)[O-])cc2s1
inactive: [1] | [2] | [3] | [10] | [11] | [12] | [6] | [7] | [13] | [9]

OCc1cccnc1
inactive: [1] | [2] | [14] | [15] | [4] | [10] | [5] | [16] | [12] | [7] | [13] | [8] | [9]

CC(C)C1CCC(O)CC1 (stereo unspecified)
inactive: [1] | [2] | [3] | [4] | [11] | [17] | [6] | [7] | [13]

OC1C(O)C(O)C(O)C(O)C1O (stereo unspecified)
inactive: [1] | [2] | [3] | [10] | [5] | [11] | [17] | [12] | [6] | [7] | [13] | [8] | [9]

CCn1c2ccccc2c2cc(N)ccc21
inactive: [1] | [2] | [14] | [15] | [18] | [4] | [19] | [11] | [6] | [7] | [13] | [9]

CCOc1ccccc1OCC
inactive: [1] | [2] | [3] | [4] | [12] | [6] | [13] | [8] | [9]

Cc1ccc(C(=O)c2cc(O)c(O)c([N+](=O)[O-])c2)cc1
inactive: [1] | [2] | [3] | [4] | [11] | [17] | [12] | [6] | [7] | [8] | [9]

CCCCCOC(=O)CCC
inactive: [1] | [2] | [14] | [18] | [4] | [10] | [5] | [19] | [11] | [17] | [7] | [8] | [9]

COc1cc(C=O)ccc1OC(=O)C(C)C
inactive: [1] | [2] | [3] | [10] | [5] | [19] | [20] | [11] | [17] | [6] | [13] | [8] | [9]

FC1(F)C(F)(F)C(F)(F)C2(F)C(F)(C1(F)F)C(F)(F)C(F)(F)C1(F)C(F)(F)C(F)(F)C(F)(F)C(F)(F)C12F (stereo unspecified)
inactive: [1] | [2] | [3] | [4] | [20] | [12] | [6] | [8] | [9]

COc1nc(C)nc(N)n1
inactive: [1] | [2] | [3] | [4] | [11] | [12] | [6] | [7] | [13] | [9]
